We go through 13 compounds from PubChem BioAssay (NCI).

Assay in all cases: NCI-60 one-dose screen, 48 h (100 = growth as untreated, 0 = no growth, -100 = all killed)
In one assay the test system is SR leukemia. To be noted: 10 µM unless noted.
In the next assay the test system is RPMI-8226 leukemia. The settings on record: 10 µM unless noted.
In the next assay the test system is OVCAR-8 ovarian. To be noted: 10 µM unless noted.
In the next assay the test system is OVCAR-5 ovarian. To be noted: 10 µM unless noted.
For a further assay, the system named is OVCAR-4 ovarian. The settings on record: 10 µM unless noted.
The subject of the next assay is SK-OV-3 ovarian. To be noted: 10 µM unless noted.
The subject of the next assay is IGROV1 ovarian. To be noted: 10 µM unless noted.
In a further assay the test system is OVCAR-3 ovarian. The settings on record: 10 µM unless noted.
In a further assay the test system is HS 578T breast. The settings on record: 10 µM.
The test system of another assay is NCI/ADR-RES ovarian. The settings on record: 10 µM unless noted.

The panel holds about 83,000 compounds, 20% with a hit somewhere; the sample as a whole holds those more often.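 Treatment: one concentration, 48 hours, 96-well format. Scoring: percent growth, with anything below 10 considered active.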 Values without a mark were called inactive. Active and inactive are the calls of the source.

As to `Cc1ccc(N)cc1CN1C(=O)c2ccccc2C1=O`, the growth in the assay on SR leukemia is 87.4%; in the assay on RPMI-8226 leukemia it was 99.3%; in the assay on OVCAR-8 ovarian, 101%; in the assay on OVCAR-5 ovarian it was 104%; in the assay on OVCAR-4 ovarian it was 110%; in the assay with SK-OV-3 ovarian, 94.2%. Moreover, the growth was 105% with IGROV1 ovarian, 117% in the assay with OVCAR-3 ovarian, 106% in the assay on HS 578T breast and 107% in the assay with NCI/ADR-RES ovarian.
As to `Cc1cc2c(-c3nc4ccccn4c3N)c(O)c(O)cc2c(O)c1-c1c(C)cc2c(-c3nc4ccccn4c3N)c(O)c(O)cc2c1O`, the growth in the assay on SR leukemia was 26.9%; with RPMI-8226 leukemia, 9.18% (active); in the assay on OVCAR-8 ovarian, 19.9%; with OVCAR-5 ovarian, 36.7%; in the assay on OVCAR-4 ovarian it was 33.7%; in the assay with SK-OV-3 ovarian it was -10.4% (active). The growth is 28.9% in the assay with IGROV1 ovarian, 26.5% in the assay on OVCAR-3 ovarian, 37.6% in the assay on HS 578T breast and 26.4% with NCI/ADR-RES ovarian.
In the case of `COc1c(C(NC(=O)c2ccccc2)c2sccc2C)cc(Cl)c2cccnc12` (stereo not given), the growth with SR leukemia is 90%; in the assay on RPMI-8226 leukemia, 89.1%; in the assay with OVCAR-8 ovarian it was 96.8%; in the assay with OVCAR-5 ovarian it was 96.6%; with OVCAR-4 ovarian it was 112%; with SK-OV-3 ovarian, 89.3%. In addition, the growth in the assay with IGROV1 ovarian was 106%; in the assay on OVCAR-3 ovarian, 117%; in the assay with HS 578T breast, 98.6%; with NCI/ADR-RES ovarian, 98.2%.
For `O=c1[nH]c(N2CCOCC2)nc2scc(-c3ccccc3)c12`, the growth in the assay on SR leukemia was 102%; in the assay on RPMI-8226 leukemia it was 97.7%; in the assay on OVCAR-8 ovarian, 96.2%; in the assay with OVCAR-5 ovarian it was 104%; with OVCAR-4 ovarian, 101%; with SK-OV-3 ovarian, 88%. Moreover, the growth in the assay on IGROV1 ovarian is 101%; in the assay with OVCAR-3 ovarian it was 110%; in the assay with HS 578T breast, 102%; with NCI/ADR-RES ovarian, 98.1%.
On to `CCCCCc1ccc(C)cc1OC(=O)CCl`, for which the growth with SR leukemia is 109%; with RPMI-8226 leukemia, 98.5%; in the assay with OVCAR-8 ovarian, 89.1%; with OVCAR-5 ovarian it was 101%; in the assay on OVCAR-4 ovarian, 109%; in the assay on SK-OV-3 ovarian it was 107%. In addition, the growth in the assay with IGROV1 ovarian is 103%; in the assay on OVCAR-3 ovarian, 122%; in the assay on HS 578T breast, 116%; with NCI/ADR-RES ovarian, 111%.
With `Cc1cc(N(CCNc2ccnc3cc(Cl)ccc23)Cc2cccs2)nc(Cl)n1`, the growth with SR leukemia is -22.9% (active); in the assay with RPMI-8226 leukemia, -23.2% (active); with OVCAR-8 ovarian, 11.5%; with OVCAR-5 ovarian, 12.8%; with OVCAR-4 ovarian it was -51.3% (active); with SK-OV-3 ovarian it was -48.8% (active). The growth in the assay with IGROV1 ovarian was -1.29% (active); in the assay with OVCAR-3 ovarian it was -77.4% (active); in the assay on HS 578T breast, -5.93% (active); in the assay with NCI/ADR-RES ovarian it was -2.82% (active).
`C=CC[n+]1c(/C=C2\Sc3ccccc3N2C)sc(-c2ccccc2)c1-c1ccccc1`: the growth in the assay on SR leukemia is 1.88% (active); in the assay on RPMI-8226 leukemia it was 0.0474% (active); in the assay with OVCAR-8 ovarian, 15.1%; in the assay on OVCAR-5 ovarian, 21.9%; in the assay on OVCAR-4 ovarian it was 23.8%; in the assay on SK-OV-3 ovarian it was -15% (active). Further, the growth was 36.7% in the assay with IGROV1 ovarian, 15.1% in the assay with OVCAR-3 ovarian, 56.9% with HS 578T breast and 85% in the assay with NCI/ADR-RES ovarian.
As to `CC(=O)C(C(C)=O)C(c1ccccc1)C(C(C)=O)C(C)=O`, the growth is 105% in the assay on SR leukemia; 98.7% in the assay with RPMI-8226 leukemia; 96.5% in the assay on OVCAR-8 ovarian; 102% in the assay on OVCAR-5 ovarian; 87.1% in the assay on OVCAR-4 ovarian; 95.4% in the assay with SK-OV-3 ovarian. Further, the growth in the assay on IGROV1 ovarian was 104%; with OVCAR-3 ovarian, 116%; in the assay with HS 578T breast, 99.8%; in the assay with NCI/ADR-RES ovarian, 94.5%.
For the compound `CSc1nc2ncnc(SC)c2[nH]1`, the growth in the assay on SR leukemia is 90.3%; with RPMI-8226 leukemia, 106%; in the assay with OVCAR-8 ovarian, 103%; in the assay on OVCAR-5 ovarian, 102%; in the assay with OVCAR-4 ovarian, 101%; in the assay with SK-OV-3 ovarian, 79.3%. In addition, the growth in the assay on IGROV1 ovarian was 114%; with OVCAR-3 ovarian it was 115%; in the assay with HS 578T breast, 105%; in the assay on NCI/ADR-RES ovarian, 108%.
For `C=C1C[C@H](O)[C@H](Br)C(C)(C)[C@@]12CCC(C)=C(Cl)C2`, the growth was 5.02% (active) with SR leukemia; -18.2% (active) in the assay with RPMI-8226 leukemia; 29% in the assay with OVCAR-8 ovarian; 43.3% in the assay with OVCAR-5 ovarian; 27.3% in the assay on OVCAR-4 ovarian; 12.1% in the assay on SK-OV-3 ovarian. For the same compound, the growth is 40.1% in the assay on IGROV1 ovarian, 35.2% with OVCAR-3 ovarian, 22.3% with HS 578T breast and 22.1% with NCI/ADR-RES ovarian.
`Cc1sc2c(c1C)c(=O)nc1c(-c3nc4ccccc4s3)n[nH]n12`: the growth in the assay with SR leukemia is 88.5%; in the assay on RPMI-8226 leukemia it was 87.9%; with OVCAR-8 ovarian it was 97.9%; in the assay on OVCAR-5 ovarian, 110%; with OVCAR-4 ovarian it was 99.6%; in the assay on SK-OV-3 ovarian, 91.4%. The growth in the assay with IGROV1 ovarian is 94.2%; in the assay with OVCAR-3 ovarian, 98.2%; in the assay with HS 578T breast it was 93.3%; in the assay with NCI/ADR-RES ovarian, 93.7%.
With `C=CC(=O)N(C)[C@H]1C[C@H]2OC(C)(C1OC)n1c3ccccc3c3c4c(c5c6ccccc6n2c5c31)C(=O)NC4` (stereo not given in full), the growth in the assay on SR leukemia was -25.3% (active); in the assay on RPMI-8226 leukemia, -11.3% (active); in the assay on OVCAR-8 ovarian it was 3.41% (active); in the assay with OVCAR-5 ovarian, 28.9%; in the assay with OVCAR-4 ovarian it was 42.2%; in the assay with SK-OV-3 ovarian, -21.3% (active). Moreover, the growth in the assay on IGROV1 ovarian is 13.7%; in the assay on OVCAR-3 ovarian it was -11.1% (active); with HS 578T breast, -14.9% (active); in the assay on NCI/ADR-RES ovarian it was -1.79% (active).
For the compound `Cc1cc(N(CCNc2ccnc3cc(Cl)ccc23)Cc2ccc3c(c2)OCO3)nc(N2CCN(C)CC2)n1`, the growth in the assay with SR leukemia was -33.4% (active); with RPMI-8226 leukemia it was -42.3% (active); with OVCAR-8 ovarian, 20.3%; with OVCAR-5 ovarian, 97.2%; in the assay with OVCAR-4 ovarian it was 36%; in the assay with SK-OV-3 ovarian, 67.4%. The growth in the assay on IGROV1 ovarian was 51.7%; with OVCAR-3 ovarian, 26.5%; with HS 578T breast it was 34.4%; in the assay on NCI/ADR-RES ovarian, 40.9%.
